Hit rate of the full screen: of about 340,000 compounds, about 6,400 (1.9%) were called active. Inconclusive results (about 4%) are left out. Many of the other results were omitted from the sample, so actives are more common in it than they were. Values without a mark were called inactive. Calls come from the whole dose curve; as a rule, active = well fitted falling curve with a large enough effect; inconclusive = small, poorly fitted or top-dose-only effect; inactive = no such curve, though single readings can be large or run the other way.
Each compound was assayed against ATP-dependent Clp protease proteolytic subunit (Bacillus subtilis (strain 168)) (UniProt P80244) (assay: qHTS Assay for Activators of ClpP). Settings: purified B. subtilis ClpP, FRET peptide cleavage, 20 min; series mostly up to 57.5 µM; activity change, negative = active: at the top concentration.
Chain of ATP-dependent Clp protease proteolytic subunit (Bacillus subtilis (strain 168)) (P80244 whole entry, looked up): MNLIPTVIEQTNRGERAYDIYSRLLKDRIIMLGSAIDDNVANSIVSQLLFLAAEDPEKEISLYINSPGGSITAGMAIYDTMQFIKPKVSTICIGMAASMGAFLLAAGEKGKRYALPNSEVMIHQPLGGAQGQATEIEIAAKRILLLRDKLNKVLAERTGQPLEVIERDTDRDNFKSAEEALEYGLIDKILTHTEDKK
Method in brief: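 ClpP 10 microg/mL final, pH 8 Tris/KCl buffer with BSA, glycerol, Tween-20; compound pinned in; FRET-FV substrate; RT 20 min; Ex320/Em430; ΔFRET vs ADEP 5.8 microM, DMSO, no enzyme.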
`COc1ccc(CC(N)c2csc(NC(=O)Cc3ccccc3)n2)cc1` (configuration not stated) was tested, and the “activity change, negative = active” value was -0.24%.
`Brc1ccc2nc(-c3ccccc3)c(Cc3ccccc3)n2c1` was tested, and the “activity change, negative = active” value was -9.97%.
With `Cc1cc(Br)cn2c(Cc3ccccc3C(F)(F)F)c(-c3ccc(Cl)cc3)nc12` the “activity change, negative = active” value was -2.87%.
For `Cc1cccc(C)c1-n1nnnc1C1(C)CCC(=O)N1CCOc1ccccc1` (configuration not stated), the “activity change, negative = active” value was 2.41%.
With `COc1ccc(-c2ccc3[nH]c4c(c3c2)CCN2C[C@H]3[C@H](C)ON(C)[C@H]3C[C@@H]42)cc1` the “activity change, negative = active” value was -10.6%.
In the case of `CCOC(=O)NN1C(=O)c2ccccc2NC1c1cccc(O)c1` (configuration not stated), the Potency is reported as 31.6 µM (active).
In the case of `CC1(C(=O)Nc2cccc3c2CCCC3)CCN1C(=O)CCc1ccc(Cl)cc1Cl` (configuration not stated), the “activity change, negative = active” value is reported as 2.56%.
For `O=S(=O)(c1ccc(F)cc1)N1CC=C(c2ccccc2)CC1`, the “activity change, negative = active” value was 0.167%.
For `Cc1cc(C(=O)OCC(=O)N2C(C)CCCC2C)c2ccccc2n1` (configuration not stated), the “activity change, negative = active” value was -1.58%.
For `CCN(CC)C(=O)C1=C(C)N(Cc2ccc(C(C)(C)C)cc2)C(=O)C(CC(=O)NCc2cccc3ccccc23)C1` (configuration not stated), the “activity change, negative = active” value was -0.246%.
For `COc1cc2nc(N3CCCN(C)CC3)nc(NC(C)C)c2cc1OC`, the “activity change, negative = active” value was 4.14%.
In the case of `CC(C)(C)c1nc(NCC2CCCO2)c2nnn(Cc3ccccc3)c2n1` (configuration not stated), the “activity change, negative = active” value is reported as -0.0891%.
`COc1ccc(Br)c(Cn2c(C)c(C(=O)NCc3cccs3)sc2=O)c1` was tested, and the “activity change, negative = active” value was 1.44%.
In the case of `O=C(NCc1ccc(F)cc1)c1cc(C2CCCCN2C(=O)c2cccs2)on1` (configuration not stated), the “activity change, negative = active” value is reported as 1.26%.
`CC(C)(C)Cc1c(C2CCCCC2)nc2ccc(Br)cn12` was tested, and the “activity change, negative = active” value was -1.44%.
In the case of `O=C(Cn1c(=O)n(Cc2ccccc2)c(=O)c2sc3ccccc3c21)Nc1ccccc1F`, the Potency is reported as 28.2 µM (active).
For `Fc1ccc2[nH]c3c(N4CCN(Cc5ccc6c(c5)OCO6)CC4)ncnc3c2c1`, the “activity change, negative = active” value was -28.2%.
In the case of `O=C(Cc1cccc2ccccc12)Nc1ccc2oc(-c3ccccc3)nc2c1`, the Potency is reported as 20 µM (active).
With `O=C1C[C@H]2C=CCc3cccc(c32)CN1Cc1ccccc1` the “activity change, negative = active” value was -2.81%.
`Nc1ncnc2nnsc12` was tested, and the “activity change, negative = active” value was -12.1%.
`CC(C)(C)c1ccc(C(=O)C[n+]2cccc3cc(Cl)ccc32)cc1` was tested, and the “activity change, negative = active” value was -13.7%.
With `Cc1ccc(Cn2ccc(NC(=O)C3C4CCC(C4)C3C(=O)O)n2)cc1` (configuration not stated) the “activity change, negative = active” value was -28.6%.
In the case of `CS(=O)(=O)N1CCCCC1c1cc(C(=O)NCc2ccccc2)no1` (configuration not stated), the “activity change, negative = active” value is reported as -3.64%.
`Cc1cccc(NC(=O)COC(=O)c2ccccc2OCc2cccc(Br)c2)c1` was tested, and the “activity change, negative = active” value was -7.45%.
`Nc1ccc(-c2nnc(-c3ccc(-c4ccccc4)cc3)o2)cc1` was tested, and the Potency was 31.6 µM (active).
For `CC1Cc2[nH][nH]c(=O)c2C(C2CC2)O1` (configuration not stated), the “activity change, negative = active” value was 0.813%.
`COc1ccc(CCNC(=O)Cc2ccc(C)cc2)cc1OC` was tested, and the “activity change, negative = active” value was -6.51%.
For `Cc1cccc(CN2CCN(C3CN(Cc4cn(Cc5ccccc5F)nn4)S(=O)(=O)C3)CC2)c1` (configuration not stated), the “activity change, negative = active” value was -1.38%.
In the case of `COc1cccc(C(=O)c2cc3ccc(O)cc3oc2=O)c1`, the “activity change, negative = active” value is reported as -2.45%.
For `CCN(C(=O)COc1cccnc1[N+](=O)[O-])C1CCS(=O)(=O)C1` (configuration not stated), the Potency was 28.2 µM (active).
With `CCOc1cccc2cc(C(=O)OCC(=O)Nc3c(C)cccc3CC)c(=O)oc12` the “activity change, negative = active” value was 12.9%.
For `COc1ccc(C2=CC(c3ccccc3Cl)n3nc(-c4ccc(Cl)cc4)nc3N2)cc1` (configuration not stated), the “activity change, negative = active” value was -22.6%.
With `CN(C)c1ccc(/C=C/c2sc3ccccc3[n+]2CCCCBr)cc1` the “activity change, negative = active” value was 0.0357%.
For `COc1ccc(Cn2ccn(CC(=O)Nc3cc(C)ccc3C)c(=O)c2=O)cc1`, the “activity change, negative = active” value was -1.9%.
In the case of `Cc1ccc(C(=O)NC(=S)NCc2cccnc2)cc1`, the “activity change, negative = active” value is reported as 0.84%.
For `COCCNc1nc(Nc2ccccc2Cl)c2sc(-c3ccccc3)cc2n1`, the “activity change, negative = active” value was 4.75%.
For `CN(CCc1ccccn1)C1CCCN(S(=O)(=O)c2ccccc2Cl)C1` (configuration not stated), the “activity change, negative = active” value was -2.82%.
`CCOc1ccc(NC(=O)N(CCC(C)C)C(C)c2ccco2)cc1` (configuration not stated) was tested, and the Potency was 28.2 µM (active).
`COC(=O)[C@@]12C[C@@H](CC(=O)N3CCCCC3)C(=O)N(Cc3ccc4c(c3)OCO4)C1=CCC(C)(C)C2` was tested, and the “activity change, negative = active” value was 0.0879%.
`O=C(CN1CCCC1)Nc1sc2c(c1C(=O)Nc1ccccc1)CCCC2` was tested, and the Potency was 28.2 µM (active).
For `O=C(Nc1ccc2nc(SCC(=O)N3CCc4ccccc43)sc2c1)c1ccccc1F`, the “activity change, negative = active” value was 1.34%.
`CN(C)CCNC(=O)c1ccc(-c2cn3c(-c4ccc(Oc5ccccc5)cc4)cnc3cn2)cc1` was tested, and the “activity change, negative = active” value was 5.02%.
In the case of `Nc1[nH]c(C(=O)c2ccccc2)c(-c2ccncc2)c1C(=O)NCc1cccc2ccccc12`, the “activity change, negative = active” value is reported as 0.831%.
With `C=CCc1cccc2cc(C(=O)N3CCN(C(=O)OCC)CC3)c(=O)oc12` the “activity change, negative = active” value was -12.7%.
`O=C(/C=C/c1cccs1)NCc1cccnc1` was tested, and the Potency was 35.5 µM (active).
`Nc1ccc(/C=C/c2ccnc3ccccc23)c([N+](=O)[O-])c1` was tested, and the “activity change, negative = active” value was 0.526%.
With `COc1ccc(NC(=O)C2(C)Cc3c(-c4cccc(NC(C)=O)c4)ccnc3O2)cc1OC` (configuration not stated) the “activity change, negative = active” value was -7.68%.
`COC(=O)c1c(NC(=O)c2ccc(Cl)c(Cl)c2)sc2c1CCCC2` was tested, and the “activity change, negative = active” value was -1.63%.
With `CN(CC(=O)O)C(=O)c1ccccc1` the “activity change, negative = active” value was 1.88%.
In the case of `CN1CCN(c2ccc3c(c2)OC[C@H](Cc2ccccc2)NS3(=O)=O)CC1`, the “activity change, negative = active” value is reported as -0.119%.
With `C[C@H](NC(=O)CC[C@H]1O[C@@H](n2ccc(=O)[nH]c2=O)[C@H](O)[C@@H]1O)c1cccc2ccccc12` the “activity change, negative = active” value was -1.09%.
`Cc1cc(=O)oc2ccc(OCC(=O)O)cc12` was tested, and the Potency was 31.6 µM (active).
For `Cn1c(-c2ccc(C(=O)c3ccccc3)s2)nc2ccccc21`, the Potency was 20 µM (active).
For `FC(F)(F)c1ccccc1Cc1c(-c2ccccc2)nc2c3ccccc3ccn12`, the Potency was 22.4 µM (active).
`O=C(Nc1cccc(NC(=O)N2CCN(c3ccccc3)CC2)c1)N1CCN(c2ccccc2)CC1` was tested, and the “activity change, negative = active” value was -1.46%.
With `O=C(Nc1ccn(Cc2ccccc2)n1)c1n[nH]c([N+](=O)[O-])c1Cl` the Potency was 22.4 µM (active).
With `CN(C(=O)c1cc2c(=O)n3ccccc3nc2s1)C1CCCCC1` the Potency was 3.16 µM (active).
`CC(C)CCOc1ccc(C(=O)Nc2cc(S(=O)(=O)N3CCOCC3)ccc2N2CCOCC2)cc1` was tested, and the “activity change, negative = active” value was 0.109%.
With `CC(=O)NC(c1ccccc1)c1nc(-c2cccc(C(C)C)c2)cs1` (configuration not stated) the “activity change, negative = active” value was 1.12%.
With `COC(=O)c1c(NC(=O)CSc2nncs2)sc2c1CCCCC2` the “activity change, negative = active” value was -0.465%.
With `CCOC(=O)[C@]12CCCC=C1N(Cc1ccc3c(c1)OCO3)C(=O)[C@H](CC(=O)N1CCN(C(=O)c3ccco3)CC1)C2` the “activity change, negative = active” value was -3.46%.
`Cc1ccccc1OCC(=O)N(Cc1cccc(F)c1)C1CCS(=O)(=O)C1` (configuration not stated) was tested, and the “activity change, negative = active” value was -1.22%.

From PubChem BioAssay AID651965 (National Center for Advancing Translational Sciences (NCATS), 2013)
Note: the source files actives as falling curves though it sought activators and does not explain the sign; nearly all actives have a fitted effect of over 65% in size.
Potency is the fitted concentration of half-maximal effect.
